# ChEMBL document CHEMBL3988442, “University of Dundee, Small-Polar-MMV Screening Library” (2021)
# For part of these data: Entries with a potency or affinity are not part of this list.
# What was measured:
# Set-up in all cases: scale not given: direction of the effect not stated beside the values
# [1] = molecular target: Protein translocase subunit SecA (Escherichia coli (strain K12)) (UniProt P10408); experiment: Assay to Identify E. coli SecA ATPase Inhibitors; assay type: functional; settings: 30 µM
# Chain of Protein translocase subunit SecA (Escherichia coli (strain K12)) (P10408 whole entry): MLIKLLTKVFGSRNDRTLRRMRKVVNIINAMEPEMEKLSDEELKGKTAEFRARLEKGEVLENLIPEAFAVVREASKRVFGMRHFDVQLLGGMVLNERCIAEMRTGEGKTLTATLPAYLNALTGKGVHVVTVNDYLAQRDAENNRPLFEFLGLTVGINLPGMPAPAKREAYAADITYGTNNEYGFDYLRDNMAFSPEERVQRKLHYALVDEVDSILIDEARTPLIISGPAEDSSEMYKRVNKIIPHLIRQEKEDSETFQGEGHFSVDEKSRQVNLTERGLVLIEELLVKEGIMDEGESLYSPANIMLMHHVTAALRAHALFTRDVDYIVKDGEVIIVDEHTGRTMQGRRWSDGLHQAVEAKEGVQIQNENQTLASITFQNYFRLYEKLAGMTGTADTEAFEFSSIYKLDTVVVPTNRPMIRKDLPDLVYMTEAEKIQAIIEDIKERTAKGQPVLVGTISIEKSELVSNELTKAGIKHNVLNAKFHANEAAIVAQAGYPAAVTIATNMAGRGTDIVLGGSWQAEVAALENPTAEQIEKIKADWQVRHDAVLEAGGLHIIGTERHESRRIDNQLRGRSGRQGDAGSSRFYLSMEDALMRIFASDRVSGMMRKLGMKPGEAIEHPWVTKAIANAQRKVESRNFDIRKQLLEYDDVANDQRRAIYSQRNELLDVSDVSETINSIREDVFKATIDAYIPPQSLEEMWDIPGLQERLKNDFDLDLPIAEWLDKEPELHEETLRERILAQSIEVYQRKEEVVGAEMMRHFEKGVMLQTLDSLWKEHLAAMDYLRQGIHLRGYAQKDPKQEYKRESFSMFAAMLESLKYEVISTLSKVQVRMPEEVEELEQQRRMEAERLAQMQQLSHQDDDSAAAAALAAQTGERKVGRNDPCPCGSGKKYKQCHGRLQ
# [2] = molecular target: T1, Ubiquitin-activating enzyme e1, putative (Leishmania donovani (strain BPK282A1)) (UniProt E9BSI1); experiment: Leishmania donovani Ubiquitin Activating Enzyme (LdE1); assay type: functional; settings: 30 µM
# T1 sequence (whole entry): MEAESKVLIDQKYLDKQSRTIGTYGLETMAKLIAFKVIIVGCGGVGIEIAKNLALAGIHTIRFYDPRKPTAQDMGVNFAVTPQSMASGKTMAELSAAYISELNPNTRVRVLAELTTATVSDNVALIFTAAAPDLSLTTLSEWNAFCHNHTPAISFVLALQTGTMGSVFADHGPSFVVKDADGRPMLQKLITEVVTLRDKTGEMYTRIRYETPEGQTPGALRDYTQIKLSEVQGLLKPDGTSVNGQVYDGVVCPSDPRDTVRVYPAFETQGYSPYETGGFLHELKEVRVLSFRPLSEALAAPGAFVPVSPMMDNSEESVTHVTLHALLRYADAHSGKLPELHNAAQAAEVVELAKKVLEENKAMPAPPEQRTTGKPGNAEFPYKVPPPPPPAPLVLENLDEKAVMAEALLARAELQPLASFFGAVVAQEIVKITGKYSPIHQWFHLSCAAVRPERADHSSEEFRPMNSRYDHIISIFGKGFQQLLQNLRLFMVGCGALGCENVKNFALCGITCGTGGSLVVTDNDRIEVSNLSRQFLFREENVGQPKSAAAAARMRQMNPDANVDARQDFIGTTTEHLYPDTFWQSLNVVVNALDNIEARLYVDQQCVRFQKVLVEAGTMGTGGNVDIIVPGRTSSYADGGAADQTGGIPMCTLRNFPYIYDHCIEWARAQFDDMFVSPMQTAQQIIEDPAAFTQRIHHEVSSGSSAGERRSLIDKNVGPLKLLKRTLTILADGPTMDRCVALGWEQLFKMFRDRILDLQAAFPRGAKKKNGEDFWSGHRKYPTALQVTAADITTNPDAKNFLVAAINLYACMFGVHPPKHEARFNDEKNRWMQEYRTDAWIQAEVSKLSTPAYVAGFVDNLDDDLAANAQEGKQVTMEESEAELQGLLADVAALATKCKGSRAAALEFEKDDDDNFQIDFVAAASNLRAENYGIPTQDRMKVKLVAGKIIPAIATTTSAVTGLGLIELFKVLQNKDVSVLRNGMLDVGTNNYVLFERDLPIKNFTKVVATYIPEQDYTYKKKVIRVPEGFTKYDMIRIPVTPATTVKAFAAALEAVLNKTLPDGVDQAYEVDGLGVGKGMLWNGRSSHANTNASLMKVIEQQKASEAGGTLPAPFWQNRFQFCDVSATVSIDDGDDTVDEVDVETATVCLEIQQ
# [3] = molecular target: AMP-activated protein kinase, AMPK (Homo sapiens) (UniProt P54646+O43741+P54619+Q9UGJ0+Q9Y478+Q13131+Q9UGI9); experiment: AMP-dependent Kinase enzyme assay. An in vitro enzyme assay that detects ADP turnover that is directly proportional to AMPK activity. This uses naive AMPK that is activated during the assay with MK-8722; assay type: functional; settings: 30 µM
# [4] = molecular target: Sialic acid-binding Ig-like lectin 9 (Homo sapiens) (UniProt Q9Y336); experiment: Hs-Siglec9 ALPHAscreen SOP 20170721; settings: 10 µM
# Chain of Sialic acid-binding Ig-like lectin 9 (Homo sapiens) (Q9Y336 whole entry): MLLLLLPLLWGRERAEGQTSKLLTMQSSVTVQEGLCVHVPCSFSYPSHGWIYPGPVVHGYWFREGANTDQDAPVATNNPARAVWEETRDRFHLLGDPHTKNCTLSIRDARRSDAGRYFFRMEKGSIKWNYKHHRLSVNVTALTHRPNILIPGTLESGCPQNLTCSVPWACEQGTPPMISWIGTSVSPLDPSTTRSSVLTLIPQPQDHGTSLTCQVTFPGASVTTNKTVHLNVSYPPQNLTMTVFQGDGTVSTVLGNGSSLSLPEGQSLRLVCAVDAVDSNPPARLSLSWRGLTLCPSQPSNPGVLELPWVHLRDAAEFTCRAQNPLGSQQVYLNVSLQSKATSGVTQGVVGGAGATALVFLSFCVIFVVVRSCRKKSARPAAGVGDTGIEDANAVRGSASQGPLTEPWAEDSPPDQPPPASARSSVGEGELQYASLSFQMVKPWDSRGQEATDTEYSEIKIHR
# Trypanosoma cruzi = experiment: Trypanosoma cruzi phosphomannomutase and mannose-1-phosphate guanylyltransferase assay; assay type: functional; settings: 10 µM
# [5] = molecular target: T2, Arginase-2, mitochondrial (Homo sapiens) (UniProt P78540); experiment: in vitro enzyme assay to detect the production of urea directly proportional to the activity of Arginase II; assay type: functional; settings: 33.3 µM; also: in the data most compounds retested in dose-response had high values
# T2 sequence (whole entry): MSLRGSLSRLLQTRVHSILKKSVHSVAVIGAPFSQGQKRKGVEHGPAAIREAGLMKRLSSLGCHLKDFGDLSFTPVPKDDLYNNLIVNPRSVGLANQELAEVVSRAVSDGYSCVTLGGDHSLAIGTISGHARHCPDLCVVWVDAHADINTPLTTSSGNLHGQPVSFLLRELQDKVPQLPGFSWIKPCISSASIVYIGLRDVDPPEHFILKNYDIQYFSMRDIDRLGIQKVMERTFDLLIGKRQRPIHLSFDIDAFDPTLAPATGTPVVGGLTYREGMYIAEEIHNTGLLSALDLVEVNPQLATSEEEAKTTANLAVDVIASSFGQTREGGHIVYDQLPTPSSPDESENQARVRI
# [6] = molecular target: T3, Proteasome subunit beta (Trypanosoma cruzi) (UniProt O96673); experiment: Trypanosoma cruzi proteasome chymotrypsin-like activity (TcProtChymo) assay.; also: in the data most compounds retested in dose-response had high values; assay type: functional; settings: 9.37 µM
# T3 sequence (whole entry): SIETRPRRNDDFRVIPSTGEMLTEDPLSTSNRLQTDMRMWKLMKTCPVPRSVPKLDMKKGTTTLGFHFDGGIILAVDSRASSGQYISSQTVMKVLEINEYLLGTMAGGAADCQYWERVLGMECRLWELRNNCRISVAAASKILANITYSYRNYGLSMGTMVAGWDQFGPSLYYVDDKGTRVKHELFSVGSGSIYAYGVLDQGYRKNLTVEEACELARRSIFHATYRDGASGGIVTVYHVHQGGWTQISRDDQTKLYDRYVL
# Homo sapiens = species: Homo sapiens; experiment: To identify inhibition of the IFN signalling (Jak-Stat) pathway via expression of an eGFP reporter gene under the control of an IFN-stimulated response element (ISRE) containing MxA promoter.; assay type: functional; settings: 30 µM
# [7] = molecular target: T4, Tyrosyl-tRNA synthetase, putative (Trypanosoma cruzi (strain CL Brener)) (UniProt Q4DSP6); experiment: Trypanosoma cruzi tyrosyl tRNA synthetase (TcYRS) _High Tyrosine SOP; assay type: functional; settings: 30 µM; also: in the data most compounds retested in dose-response had high values
# T4 sequence (whole entry): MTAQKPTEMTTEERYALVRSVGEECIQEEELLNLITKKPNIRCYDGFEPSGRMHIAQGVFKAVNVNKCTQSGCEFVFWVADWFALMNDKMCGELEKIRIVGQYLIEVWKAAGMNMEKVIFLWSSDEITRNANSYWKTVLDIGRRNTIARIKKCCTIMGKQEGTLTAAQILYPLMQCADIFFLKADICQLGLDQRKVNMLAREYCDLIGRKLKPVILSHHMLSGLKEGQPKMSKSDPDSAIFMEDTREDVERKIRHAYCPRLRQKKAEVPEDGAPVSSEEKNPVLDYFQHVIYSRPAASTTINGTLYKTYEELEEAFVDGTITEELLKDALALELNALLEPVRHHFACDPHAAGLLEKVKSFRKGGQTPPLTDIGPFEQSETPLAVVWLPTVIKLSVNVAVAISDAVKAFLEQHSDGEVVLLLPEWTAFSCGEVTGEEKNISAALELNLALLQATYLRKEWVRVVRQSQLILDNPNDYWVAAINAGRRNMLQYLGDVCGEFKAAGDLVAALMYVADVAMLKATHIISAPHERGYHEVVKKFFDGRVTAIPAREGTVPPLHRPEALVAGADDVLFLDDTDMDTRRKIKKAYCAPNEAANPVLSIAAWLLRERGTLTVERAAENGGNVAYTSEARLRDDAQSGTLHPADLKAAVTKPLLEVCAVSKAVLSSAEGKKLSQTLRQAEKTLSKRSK
# [8] = molecular target: T4, Tyrosyl-tRNA synthetase, putative (Trypanosoma cruzi (strain CL Brener)); experiment: Trypanosoma cruzi tyrosyl tRNA synthetase (TcYRS) SOP; assay type: functional; settings: 30 µM
# [9] = molecular target: Chromo domain-containing protein 1 (Saccharomyces cerevisiae (strain ATCC 204508 / S288c) (Baker's yeast)) (UniProt P32657); experiment: ScCHD-1 Enzyme Inhibition Assay; assay type: functional; settings: 30 µM; also: in the data most compounds retested in dose-response had high values
# Chain of Chromo domain-containing protein 1 (Saccharomyces cerevisiae (strain ATCC 204508 / S288c) (Baker's yeast)) (P32657 whole entry, the tested form may be a part): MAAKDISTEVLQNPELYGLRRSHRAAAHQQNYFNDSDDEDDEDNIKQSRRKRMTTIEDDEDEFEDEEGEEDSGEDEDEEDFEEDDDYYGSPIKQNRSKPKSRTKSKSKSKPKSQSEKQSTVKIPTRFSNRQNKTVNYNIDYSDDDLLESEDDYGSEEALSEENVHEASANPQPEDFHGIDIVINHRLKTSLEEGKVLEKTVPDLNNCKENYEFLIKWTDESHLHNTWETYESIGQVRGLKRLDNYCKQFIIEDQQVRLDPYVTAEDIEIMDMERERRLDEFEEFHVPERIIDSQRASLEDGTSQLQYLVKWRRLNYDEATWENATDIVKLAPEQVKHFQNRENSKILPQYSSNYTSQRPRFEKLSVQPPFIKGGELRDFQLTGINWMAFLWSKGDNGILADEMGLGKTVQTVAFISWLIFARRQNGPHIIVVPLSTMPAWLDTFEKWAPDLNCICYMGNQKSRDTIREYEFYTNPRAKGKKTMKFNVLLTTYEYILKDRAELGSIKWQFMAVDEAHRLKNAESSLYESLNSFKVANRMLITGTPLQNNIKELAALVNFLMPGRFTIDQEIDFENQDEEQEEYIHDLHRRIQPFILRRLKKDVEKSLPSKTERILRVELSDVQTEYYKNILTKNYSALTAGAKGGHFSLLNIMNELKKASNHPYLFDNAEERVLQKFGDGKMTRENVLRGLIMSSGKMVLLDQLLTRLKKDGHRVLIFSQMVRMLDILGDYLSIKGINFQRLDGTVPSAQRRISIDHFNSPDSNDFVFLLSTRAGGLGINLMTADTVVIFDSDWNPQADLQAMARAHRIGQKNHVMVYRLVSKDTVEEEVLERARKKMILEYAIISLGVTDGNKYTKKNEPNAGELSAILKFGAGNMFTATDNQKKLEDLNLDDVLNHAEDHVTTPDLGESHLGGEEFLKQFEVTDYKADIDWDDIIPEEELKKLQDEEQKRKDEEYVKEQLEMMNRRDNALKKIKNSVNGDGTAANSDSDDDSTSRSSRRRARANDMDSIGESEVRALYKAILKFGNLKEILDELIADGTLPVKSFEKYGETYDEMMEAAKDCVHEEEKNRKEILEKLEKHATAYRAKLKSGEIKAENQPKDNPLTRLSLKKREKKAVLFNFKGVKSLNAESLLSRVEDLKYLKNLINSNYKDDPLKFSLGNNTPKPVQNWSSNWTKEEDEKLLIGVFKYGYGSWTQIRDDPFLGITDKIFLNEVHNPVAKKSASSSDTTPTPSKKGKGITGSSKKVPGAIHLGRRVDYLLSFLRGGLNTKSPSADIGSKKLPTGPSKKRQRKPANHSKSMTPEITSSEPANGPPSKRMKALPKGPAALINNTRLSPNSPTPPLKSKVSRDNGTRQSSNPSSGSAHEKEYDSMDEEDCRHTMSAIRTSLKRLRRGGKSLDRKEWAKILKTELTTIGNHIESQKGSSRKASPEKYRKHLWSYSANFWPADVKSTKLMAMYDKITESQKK
SMILES,Percent Effect [1],Percent Effect [2],Percent Effect [3],Percent Effect [4],Percent Effect (Trypanosoma cruzi),Percent Effect [5],Percent Effect [6],Percent Effect (Homo sapiens),Percent Effect [7],Percent Effect [8],Percent Effect [9]
Fc1cccc(-c2nc(CN3CCOC(Cn4cccn4)C3)co2)c1 (stereo unspecified),-5.98%,2.7%,-6.81%,3.19%,-2.36%,4.81%,4.68%,-1.08%,7.39%,6.17%,-3.05%
O=C(COc1coc(CN2CCOCC2)cc1=O)c1ccc(Cl)cc1,-3.55%,2.63%,5.88%,11%,-2.04%,-11.8%,12%,20.8%,-1.06%,0%,-0.42%
Cc1ccccc1Cc1cnc(NC(=O)C2CNC(=O)N2)s1 (stereo unspecified),-3.2%,3.8%,-1.9%,0.365%,2.36%,-4.95%,13.7%,22.3%,2.08%,15.2%,-23.7%
COCC(=O)N1CCC(c2noc3nc(C)cc(C(F)(F)F)c23)CC1,-6.46%,4.05%,9.11%,-5.57%,-2.37%,-7.66%,13.9%,21.4%,-2.15%,-1.3%,-1.78%
O=C(N[C@@H]1CN(c2ncccn2)C[C@@H]2CCCO[C@@H]21)c1cnccn1,-0.31%,8%,1.89%,11.3%,-1.74%,-48.6%,7.18%,10.6%,-7.29%,20%,-6.1%
Cc1cc(O)nc(C2CCCN(Cc3ccncc3)C2)n1 (stereo unspecified),-0.276%,14.9%,4.7%,-7.91%,3.75%,-0.696%,10.4%,-0.951%,1.07%,11.7%,-12.3%
Cn1cc(C2CCCN2C(=O)Cc2n[nH]c3ccccc23)cn1 (stereo unspecified),-3.26%,22.8%,4.87%,-9.88%,6.33%,0.76%,13%,7.84%,6.4%,21.5%,-11.7%
CC(C)n1ccc(-c2cc(C(=O)N3CCCC3)c3ccccn23)n1,2.31%,13.5%,128%,-12.1%,-4.79%,0.319%,3.69%,65.6%,-1.08%,-2.56%,-12%
Cc1n[nH]cc1CNc1ccc2c(c1)CN(C(=O)OC(C)(C)C)CC2,-2.19%,5.2%,-9.51%,0.686%,2.26%,-8.28%,15.5%,68.8%,2.15%,3.7%,-6.66%
O=C(NC1CC1)[C@H]1C[C@H]2OCC[C@H]2N(CC2CC2)C1,-4.51%,-2.67%,3.02%,9.5%,-3.28%,-55.7%,0.513%,6.42%,-4.17%,-7.5%,4.05%
CC(=O)N1[C@H](Cn2cncn2)C[C@@H]2CN(S(C)(=O)=O)CC[C@@H]21,-4.17%,10.4%,1.39%,9.47%,9.54%,-74.5%,14.5%,-25.9%,4.3%,16.1%,-4.74%
CCN1CC2(CCNCC2)COc2ccccc2S1(=O)=O,-1.39%,6.67%,7.12%,3.15%,-4.91%,-18.1%,13.1%,2.26%,-7.41%,5.13%,-8.01%
Cc1ncsc1CN1C[C@H](C(=O)N2CCCO2)[C@@H]2CCO[C@@H]2C1,-2.57%,-8.22%,-4.3%,10.2%,7.74%,-7.58%,16.5%,-2.42%,5.21%,3.7%,-1.86%
Cn1ccnc1CN1CCN(c2ccc(C#N)cn2)CC1,-0.525%,-67.6%,39.5%,9.32%,0.464%,1.29%,6.64%,7.75%,6.93%,15.8%,-4.02%
CCOc1ccc(N(CC(=O)c2ccccc2)C2=NCCCCC2)cc1,-1.17%,-10.5%,6.97%,2.61%,3.21%,-2.37%,8.72%,-7.49%,-1.06%,-10.4%,4.46%
CC(NC1CCN(CCS(C)(=O)=O)CC1)c1ccc(Cl)cc1 (stereo unspecified),-1.94%,0%,-3.49%,0.142%,-5.02%,-0.476%,3.62%,21.6%,0.529%,7.32%,-2.22%
Cc1cccc(N2CCC(NC(=O)CCCc3cccs3)CC2)n1,-3.35%,11%,0.158%,5.32%,5.49%,6.82%,9.94%,4.54%,5.38%,12.5%,2.88%
Cc1cnn(CC2CN(Cc3cccc(OCC(N)=O)c3)CCO2)c1 (stereo unspecified),-3.33%,-5.2%,0.653%,4.26%,-7.3%,5.34%,-2.53%,23.4%,3.88%,-2.44%,1.45%
N#Cc1ccc(CNCC2CCN(CCO)CC2)cc1,-1.19%,5.48%,-0.789%,-1.57%,-7.05%,5%,9.58%,11.5%,0%,10%,-2.99%
CC(C)Oc1ncccc1CNC(=O)N1CCC1c1ccccc1 (stereo unspecified),-7.94%,13.2%,-8.45%,2.16%,11.3%,-0.766%,9.69%,23.3%,7.35%,17.1%,-12%
Cc1ncsc1C(=O)NCCn1nc2ccccn2c1=O,-2.94%,13.5%,0.246%,-6.32%,-3.44%,2.03%,2.51%,13.6%,8.91%,15.8%,-7.12%
